# Inconclusive results are not listed. The source made the active and inactive calls. The call rests on the fitted dose curve.
# Biological target: Neuropeptide S receptor (Homo sapiens) (UniProt Q6W5P4)
# Assay: Confirmation Concentration-Response Assay for Antagonists of the Neuropeptide S Receptor: cAMP Signal Transduction, SAR for Probe
# Conditions: CHO-NPSR cells, cAMP TR-FRET, antagonist mode; series mostly up to 47.8 µM
# How it was run: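 CHO cells stably expressing NPSR (1200 cells/well, cultured 16–30 h) received compound at up to 46 μM final. They were then stimulated for 60 min at 37 °C with reagent containing 100 nM NPS and RO-201724. cAMP was read by LANCE TR-FRET (665/620 ratio), and IC50 came from Hill-equation fits.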
# Neuropeptide S receptor (Homo sapiens), sequence (Q6W5P4 whole entry, looked up): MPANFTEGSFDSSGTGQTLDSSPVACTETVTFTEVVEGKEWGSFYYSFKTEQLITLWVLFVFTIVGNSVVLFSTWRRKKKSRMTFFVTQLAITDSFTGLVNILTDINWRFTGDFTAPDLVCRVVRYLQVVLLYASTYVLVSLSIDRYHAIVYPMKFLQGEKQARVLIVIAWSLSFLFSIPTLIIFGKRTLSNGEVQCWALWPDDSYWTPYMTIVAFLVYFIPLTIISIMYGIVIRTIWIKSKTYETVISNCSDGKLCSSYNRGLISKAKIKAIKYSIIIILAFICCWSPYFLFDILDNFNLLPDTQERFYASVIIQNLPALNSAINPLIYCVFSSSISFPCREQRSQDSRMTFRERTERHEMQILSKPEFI
row,Compound,Potency
1,COc1cccc(C2c3c(ncn(-c4ccc5c(c4)OCO5)c3=N)Oc3ccc4ccccc4c32)c1 (centres undefined),6.14 µM (active)
2,Cc1c(P(=S)(c2ccccc2)c2ccccc2)c2ccccc2n1C(=O)NCc1ccc(F)cc1,31.5 µM (active)
3,COc1cccc(C2c3c(ncn(Cc4cccs4)c3=N)Oc3ccc4ccccc4c32)c1 (centres undefined),19.4 µM (active)
4,COc1cccc(C2c3c(ncn(-c4cccc(F)c4)c3=N)Oc3ccc4ccccc4c32)c1 (centres undefined),3.87 µM (active)
5,COc1ccc(-n2cnc3c(c2=N)C(c2cccc(OC)c2)c2c(ccc4ccccc24)O3)cc1 (centres undefined),9.72 µM (active)
6,COc1cccc(C2c3c(ncn(-c4cccc(Br)c4)c3=N)Oc3ccc4ccccc4c32)c1 (centres undefined),19.4 µM (active)
7,c1ccc(P(c2ccccc2)c2cnc3ccccn23)cc1,inactive
8,COc1cccc(C2c3c(ncn(-c4ccc(F)cc4)c3=N)Oc3ccc4ccccc4c32)c1 (centres undefined),15.4 µM (active)
9,COc1cccc(C2c3c(ncn(-c4ccncc4)c3=N)Oc3ccc4ccccc4c32)c1 (centres undefined),19.4 µM (active)
10,C[n+]1cc(C(O)(c2ccccc2)c2ccccc2)n2ccccc21,inactive
11,Cc1c(P(=S)(c2ccccc2)c2ccccc2)c2ccccc2n1CCCc1ccccc1,inactive
12,COc1cccc(C2c3c(ncn(-c4ccc(NC(C)=O)cc4)c3=N)Oc3ccc4ccccc4c32)c1 (centres undefined),19.4 µM (active)
13,O=C(NCc1ccc(F)cc1)n1c(-c2ccccc2)c(P(=S)(c2ccccc2)c2ccccc2)c2ccccc21,inactive
14,COc1cccc(C2c3c(ncn(-c4ccccc4OC)c3=N)Oc3ccc4ccccc4c32)c1 (centres undefined),6.14 µM (active)
15,COc1cccc(C2c3c(ncn(-c4ccc(C(C)(C)C)cc4)c3=N)Oc3ccc4ccccc4c32)c1 (centres undefined),15.4 µM (active)
16,Cc1c(P(=S)(c2ccccc2)c2ccccc2)c2ccccc2n1C(=O)NCc1ccccc1,31.5 µM (active)
17,Cc1c(P(=O)(c2ccccc2)c2ccccc2)c2ccccc2n1C,inactive
18,COc1ccc(C2c3c(ncn(CCCc4ccccc4)c3=N)Oc3ccc4ccccc4c32)cc1OC (centres undefined),24.4 µM (active)
19,COc1cccc(C2c3c(ncn(-c4ccccc4C(C)(C)C)c3=N)Oc3ccc4ccccc4c32)c1 (centres undefined),12.2 µM (active)

# — PubChem BioAssay AID2568 (National Center for Advancing Translational Sciences (NCATS), 2010)
